Source: a collection of fitness landscapes (doi:10.1126/science.1257360)
Over roughly 140,000 sequences, “enrichment ratio after two sorts for PhoP signalling” has its median near 0; the highest 2% begin near 11. The sample holds the highest values, similar sequences and a random draw of the others, so the mix is not that of the screen.

B1: PhoQ; a variant is named by its letters at X, in order, P23837 (parent)
chain: MKKLLRLFFPLSLRVRFLLATAAVVLVLSLAYGMVALIGYSVSFDKTTFRLLRGESNLFYTLAKWENNKLHVELPENIDKQSPTMTLIYDENGQLLWAQRDVPWLMKMIQPDWLKSNGFHEIEADVNDTSLLLSGDHSIQQQLQEVREDDDDAEMTHSVAVNVYPATSRMPKLTIVVVDTIPVELKSSYMVWSWFIYVLSANLLLVIPLLWVAAWWSLRPIEALAKEVRELEEHNRELLNPATTRELTSLVRNLNRLLKSERERYDKYRTTLTDLTHSLKTPLXXLQXXLRSLRSEKMSVSDAEPVMLEQISRISQQIGYYLHRASMRGGTLLSRELHPVAPLLDNLTSALNKVYQRKGVNISLDISPEISFVGEQNDFVEVMGNVLDNACKYCLEFVEISARQTDEHLYIVVEDDGPGIPLSKREVIFDRGQRVDTLRPGQGVGLAVAREITEQYEGKIVAGESMLGGARMEVIFGRQHSAPKDE

Variants of: B1
Experiment: enrichment ratio after two sorts for PhoP signalling (ratio (wild type AVST 3.29)); higher = more functional
Details: with PhoP (E. coli)

**Q.** For ASWM, which enrichment ratio is on record?
**A.** The enrichment ratio was no more than 0.25.

**Q.** Which enrichment ratio does the source give for ASTM here?
**A.** Its enrichment ratio is 12.3.

**Q.** Which enrichment ratio does the source give for ASGM here?
**A.** The enrichment ratio was 22.7.

**Q.** For ASRM, which enrichment ratio is on record?
**A.** Its enrichment ratio is no more than 0.25.

**Q.** With ASPM as the variant, how does the enrichment ratio read?
**A.** The enrichment ratio was 0.773.

**Q.** With ASDH as the variant, how does the enrichment ratio read?
**A.** Its enrichment ratio is no more than 0.25.

**Q.** Which enrichment ratio does the source give for ASGD here?
**A.** The enrichment ratio was no more than 0.25.

**Q.** ASAY was tested. Which enrichment ratio did it give?
**A.** The enrichment ratio was 4.58.

**Q.** With ASAM as the variant, how does the enrichment ratio read?
**A.** Its enrichment ratio is 20.2.

**Q.** With TKYS as the variant, how does the enrichment ratio read?
**A.** Its enrichment ratio is no more than 0.25.

**Q.** For NHDM, which enrichment ratio is on record?
**A.** Its enrichment ratio is no more than 0.25.

**Q.** With KGIG as the variant, how does the enrichment ratio read?
**A.** The enrichment ratio was no more than 0.25.

**Q.** IWNF was tested. Which enrichment ratio did it give?
**A.** The enrichment ratio was no more than 0.25.

**Q.** For ETES, which enrichment ratio is on record?
**A.** Its enrichment ratio is no more than 0.25.

**Q.** IRLA was tested. Which enrichment ratio did it give?
**A.** The enrichment ratio was 0.272.

**Q.** With GMFY as the variant, how does the enrichment ratio read?
**A.** The enrichment ratio was no more than 0.25.

**Q.** How did the enrichment ratio turn out when FLEE was run?
**A.** Its enrichment ratio is no more than 0.25.

**Q.** Which enrichment ratio does the source give for PCYL here?
**A.** The enrichment ratio was no more than 0.25.

**Q.** Which enrichment ratio does the source give for FIHC here?
**A.** Its enrichment ratio is no more than 0.25.

**Q.** With LFFW as the variant, how does the enrichment ratio read?
**A.** Its enrichment ratio is no more than 0.25.

**Q.** For NMQS, which enrichment ratio is on record?
**A.** The enrichment ratio was no more than 0.25.

**Q.** For MMQI, which enrichment ratio is on record?
**A.** The enrichment ratio was no more than 0.25.

**Q.** For TMQI, which enrichment ratio is on record?
**A.** The enrichment ratio was 12.3.

**Q.** Which enrichment ratio does the source give for TMQS here?
**A.** The enrichment ratio was 14.3.

**Q.** How did the enrichment ratio turn out when TMQP was run?
**A.** Its enrichment ratio is no more than 0.25.

**Q.** With KMQS as the variant, how does the enrichment ratio read?
**A.** The enrichment ratio was no more than 0.25.

**Q.** For KESH, which enrichment ratio is on record?
**A.** The enrichment ratio was no more than 0.25.

**Q.** How did the enrichment ratio turn out when VQMH was run?
**A.** Its enrichment ratio is no more than 0.25.

**Q.** Which enrichment ratio does the source give for RVAL here?
**A.** The enrichment ratio was no more than 0.25.

**Q.** How did the enrichment ratio turn out when CFSS was run?
**A.** The enrichment ratio was 11.9.

**Q.** Which enrichment ratio does the source give for TFSS here?
**A.** Its enrichment ratio is 11.4.

**Q.** How did the enrichment ratio turn out when TFSK was run?
**A.** The enrichment ratio was no more than 0.25.

**Q.** With TGSS as the variant, how does the enrichment ratio read?
**A.** Its enrichment ratio is 11.

**Q.** With VFSS as the variant, how does the enrichment ratio read?
**A.** The enrichment ratio was no more than 0.25.

**Q.** With WFSS as the variant, how does the enrichment ratio read?
**A.** The enrichment ratio was no more than 0.25.

**Q.** For LGDN, which enrichment ratio is on record?
**A.** Its enrichment ratio is no more than 0.25.

**Q.** How did the enrichment ratio turn out when FQYK was run?
**A.** The enrichment ratio was no more than 0.25.

**Q.** Which enrichment ratio does the source give for SISF here?
**A.** The enrichment ratio was 10.7.

**Q.** With SVGM as the variant, how does the enrichment ratio read?
**A.** Its enrichment ratio is 9.35.

**Q.** LTSM was tested. Which enrichment ratio did it give?
**A.** The enrichment ratio was no more than 0.25.

**Q.** Which enrichment ratio does the source give for SVSM here?
**A.** The enrichment ratio was 13.3.

**Q.** Which enrichment ratio does the source give for SVRM here?
**A.** The enrichment ratio was no more than 0.25.

**Q.** Which enrichment ratio does the source give for KYSM here?
**A.** The enrichment ratio was no more than 0.25.

**Q.** How did the enrichment ratio turn out when STSM was run?
**A.** The enrichment ratio was 16.4.

**Q.** How did the enrichment ratio turn out when ITSM was run?
**A.** Its enrichment ratio is 2.11.

**Q.** Which enrichment ratio does the source give for SNSM here?
**A.** The enrichment ratio was 33.4.

**Q.** With SISM as the variant, how does the enrichment ratio read?
**A.** Its enrichment ratio is 16.

**Q.** With SNSF as the variant, how does the enrichment ratio read?
**A.** Its enrichment ratio is 10.8.

**Q.** How did the enrichment ratio turn out when HVDL was run?
**A.** Its enrichment ratio is no more than 0.25.

**Q.** With YFNP as the variant, how does the enrichment ratio read?
**A.** Its enrichment ratio is no more than 0.25.

**Q.** How did the enrichment ratio turn out when PTIT was run?
**A.** Its enrichment ratio is no more than 0.25.

**Q.** With IFSN as the variant, how does the enrichment ratio read?
**A.** The enrichment ratio was no more than 0.25.

**Q.** KGDF was tested. Which enrichment ratio did it give?
**A.** The enrichment ratio was no more than 0.25.

**Q.** For SCSM, which enrichment ratio is on record?
**A.** The enrichment ratio was 14.5.

**Q.** How did the enrichment ratio turn out when NSSM was run?
**A.** Its enrichment ratio is 0.911.

**Q.** For SSSF, which enrichment ratio is on record?
**A.** The enrichment ratio was 10.

**Q.** Which enrichment ratio does the source give for SDSM here?
**A.** Its enrichment ratio is 1.33.

**Q.** How did the enrichment ratio turn out when FCSM was run?
**A.** Its enrichment ratio is 0.747.

**Q.** Which enrichment ratio does the source give for SCSF here?
**A.** The enrichment ratio was 9.85.

**Q.** For SMSF, which enrichment ratio is on record?
**A.** The enrichment ratio was 5.95.

**Q.** Which enrichment ratio does the source give for SQSM here?
**A.** The enrichment ratio was 15.9.

**Q.** How did the enrichment ratio turn out when SSSM was run?
**A.** The enrichment ratio was 14.8.

**Q.** For SMSM, which enrichment ratio is on record?
**A.** The enrichment ratio was 12.4.

**Q.** For SMHF, which enrichment ratio is on record?
**A.** Its enrichment ratio is no more than 0.25.

**Q.** Which enrichment ratio does the source give for SRSM here?
**A.** Its enrichment ratio is 0.977.

**Q.** For SGVE, which enrichment ratio is on record?
**A.** The enrichment ratio was no more than 0.25.

**Q.** How did the enrichment ratio turn out when SWGV was run?
**A.** Its enrichment ratio is no more than 0.25.

**Q.** How did the enrichment ratio turn out when IDET was run?
**A.** Its enrichment ratio is no more than 0.25.

**Q.** With RIHD as the variant, how does the enrichment ratio read?
**A.** Its enrichment ratio is no more than 0.25.

**Q.** How did the enrichment ratio turn out when LNHQ was run?
**A.** Its enrichment ratio is no more than 0.25.

**Q.** For IEMK, which enrichment ratio is on record?
**A.** The enrichment ratio was no more than 0.25.

**Q.** For EVHQ, which enrichment ratio is on record?
**A.** The enrichment ratio was no more than 0.25.

**Q.** SGSF was tested. Which enrichment ratio did it give?
**A.** The enrichment ratio was 1.84.

**Q.** For TSSM, which enrichment ratio is on record?
**A.** Its enrichment ratio is 24.4.

**Q.** With SPSM as the variant, how does the enrichment ratio read?
**A.** The enrichment ratio was no more than 0.25.

**Q.** Which enrichment ratio does the source give for KQSM here?
**A.** Its enrichment ratio is no more than 0.25.

**Q.** Which enrichment ratio does the source give for TTSM here?
**A.** Its enrichment ratio is 14.8.

**Q.** How did the enrichment ratio turn out when TVSM was run?
**A.** Its enrichment ratio is 37.3.

**Q.** Which enrichment ratio does the source give for YTSM here?
**A.** Its enrichment ratio is 1.02.
